Assay results as given in the supplement of paper PMC4894684.
Structures can show the parent of a compound that is named as a salt. ± gives the standard deviation of the averaged measurements.

What follows are molecules tested on Toxoplasma gondii RH (in HFF) (assay: parasite growth relative to the screen mean (all compounds = 100%); higher = less inhibition of parasite growth). Details: 5 µM; 72 h; oxygen 21 %.
Method in brief: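 Library compounds, held as 10 mM DMSO stocks, were pinned to 5 µM final onto confluent human foreskin fibroblasts in 96-well plates. The cells were infected within 2 h with RH β-Gal–GFP Toxoplasma (MOI 1:5), grown 72 h at 21% O2, and assayed for parasite number by CPRG β-Gal using in-plate standard curves. Growth is reported relative to the screen mean, in which all compounds = 100%, averaged over two screens, and CellTiter-Blue checked uninfected host-cell viability.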

SMILES | parasite growth [%]
CC(C)NCCN(C(C)C)S(=O)(=O)c1ccc(Cl)cc1Cl | 142 ± 34
CNCCCCOc1ccccc1Cc1ccccc1 [Bifemelane hydrochloride] | 43.6 ± 3.2
O=C(NCCN1CCCCC1)c1ccc(I)cc1 [N-[2-(Piperidinylamino)ethyl]-4-iodobenzamide] | 118 ± 12
COC(=O)C1=C(C)NC(C)=C(C(=O)OC(C)C)C1c1cccc2nonc12 (centres undefined) [Isradipine] | 43.3 ± 5.6
CCCCCCCCCCCCCCCCn1cc[n+](Cc2ccccc2)c1C | < 0
CCCCOc1cc(CC2CNC(=O)N2)ccc1OC (centres undefined) | 156 ± 27
Cc1ccc(C(=O)Cn2c3c(sc2=N)CCCC3)cc1 [Pifithrin- α hydrobromide] | 130 ± 1.9
CC(C)NCC(O)COc1ccc(CC(N)=O)cc1 (racemic) [(RS)-Atenolol] | 103 ± 7.6
O=C1Cc2c([nH]c3ccc(Br)cc23)-c2ccccc2N1 [Kenpaullone] | 100 ± 12
CC(=N)NCCCC[C@H](N)C(=O)O [L-NIL hydrochloride] | 130 ± 15
O=C(NCCCN1CCC2(CC1)OCc1ccccc12)[C@H]1CCCN1Cc1ccccc1 | 136.9 ± 0.99
COc1ccc(NC(=O)c2ccc(-c3ccc(-c4noc(C)n4)cc3C)cc2)cc1OCCN(C)C | < 0
CC[N+](CC)(CC)CC(=O)Nc1c(C)cccc1C [QX 314 bromide] | 63.6 ± 9.3
N=C(N)NC(=O)c1nc(Cl)c(N)nc1N [Amiloride hydrochloride] | 102 ± 30
COc1cc(C[C@H]2C(=O)OC[C@@H]2Cc2ccc(OC)c(OC)c2)ccc1O [Arctigenin] | 125 ± 10
COc1ccc2c(c1)c(CC(=O)N1CCOCC1)c(C)n2C(=O)c1ccc(Cl)cc1 | 133 ± 23
CN(C)CCCC1(c2ccc(F)cc2)OCc2cc(C#N)ccc21 (centres undefined) [Citalopram hydrobromide] | 122 ± 3.6
CN(N=O)C(=O)N[C@@H](C=O)[C@@H](O)[C@H](O)[C@H](O)CO [Streptozocin] | 137 ± 5.8
CCN(c1ccccc1)c1cc(=NC)n(C)c(C)n1 | 59 ± 11
N#C/C(=C\c1ccc(O)c(O)c1)C(=O)NCCCCc1ccccc1 | 155 ± 18
CNS(=O)(=O)Cc1ccc2[nH]cc(CCN(C)C)c2c1 [Sumatriptan succinate] | 76.2 ± 11
COc1ccc(CC(=O)NC(/N=C(\NC#N)Nc2cccc3ncccc23)C(C)(C)C)cc1OC (centres undefined) | 123 ± 17
CCCCCCCC/C=C\CCCCCCCC(N)=O [Oleamide] | 74.8 ± 12
O=C(OCCN1CCOCC1)C1(c2ccccc2)CCCCC1 [PRE-084 hydrochloride] | 99.6 ± 19
